For 38 molecules, max response results are on record in PubChem BioAssay AID2506 (National Center for Advancing Translational Sciences (NCATS), 2010).

Structures are written as SMILES. Values joined by “and” are separate entries in the source; they are usually repeats but may differ in a detail not shown here. Equal entries are not always repeated. Active and inactive are the calls of the source. Calls come from the whole dose curve; as a rule, active = well fitted curve in the direction sought with a large enough effect; inactive = no such curve, though single readings can be large or run the other way.

This assay relates to 4-diphosphocytidyl-2-C-methyl-D-erythritol kinase IspE (bacterial, species not stated). Nature of the assay: Confirmatory Assay for Inhibitors of Human Galactokinase (GALK): CDP-Me assay counterscreen for probe SAR. The settings on record: Kinase-Glo ATP luminescence, 1 h. An excerpt:
NIH Molecular Libraries Probe Production Centers Network [MLPCN] NIH Chemical Genomics Center [NCGC] MLPCN Grant: R03 MH085689-01 Assay Submitter (PI): Kent Lai (University of Utah School of Medicine, 50 N Mario Capecchi Drive, Salt Lake City, UT 84132) NCGC Assay Overview The GHMP kinase family is a unique class of important enzymes that plays an essential role in many metabolic processes. It contains more than 170 protein members among which are the galactokinase (GALK) and the CMK enzymes. GALK plays a crucial role in galactose processing and is a potential therapeutic target for Classic Galactosemia (OMIM: 230400). CMK is involved for the non-mevalonate synthesis of isoprenoids precursors and natural products like sterols or ubiquinones which are important to many biological functions. Although the sequence identity between GALK and CMK is low, the three-dimensional structures and active sites are highly similar. Therefore to determine the validity and selectivity of an active compound observed in the GALK qHTS screen (AID: 1868), a bioluminescent counter-screen targeting bacterial CMK was developed. In addition, because the mevalonate independent synthesis of isoprenoids are more prevalent in opportunistic pathogens such as bacteria, CMK is a potential novel therapeutic target where selective inhibitors could be used to determine potential antibacterial effects. The CMK (provided by Kent Lai) was assayed using ATP and 4-diphosphocytidyl-2-C-methyl-D-erythritol (CDP-ME; Echelon, cat# I-M052) as substrates. Promega Kinase-Glo Plus (cat# V3774) technology was used to detect the residual ATP following kinetic reaction. Briefly, the Kinase-Glo Plus contains Ultra-Glo [5] luciferase and D-luciferin which generates a bioluminescence signal from the remaining ATP.
NCGC Assay Protocol Summary: Three uL/well of substrate solution (15 uM ATP, 30 uM CDP-ME, 20 mM HEPES pH8.0, 5 mM MgCl2, 40 mM KCl, 1 mM DTT, 0.01% BSA final concentration) was dispensed into 1536-well, assay plates (Greiner, solid white medium-binding plates) with Aurora Discovery BioRAPTR Flying Reagent Dispenser (FRD; Beckton-Dickenson). Compound and control solutions (23 nL) were transferred to the assay plate using the Kalypsys 1536-pin tool. One uL/well enzyme solution (0.25 ug/mL CDP-Me kinase, 20 mM HEPES pH8.0, 5 mM MgCl2, 40 mM KCl, 1 mM DTT, 0.01% BSA final concentration) was then added using the FRD yielding a total kinase reaction volume of 4 uL/ well. After 1 hour of room temperature incubation, 4 uL Kinase-Glo Plus reagent was added for a final assay volume of 8 uL/well. After 1 min, luminescence was detected with the ViewLux plate reader (Perkin Elmer, Waltham, MA) using a 1 sec exposure time and 2x binning settings.
For orientation: A counterscreen serves to expose hits that act by an unwanted route or on another target.
For the molecule `CCC1CCC2(C1)N=C(Nc1nc3ccccc3o1)NC1=C2C(=O)CCC1` (stereo not drawn), the max response is 0.524% (inactive) [middle of 5 runs].

For the molecule `COc1ccc(C2N=C(Nc3nc4ccccc4o3)NC3=C2C(=O)CC(C)(C)C3)cc1` (stereo not drawn), the max response is 1.84% (inactive).

As to `O=C1CC(c2ccccc2)CC2=C1C1(CCCCC1)N=C(Nc1nc3ccccc3o1)N2` (stereo not drawn), the max response is 5.2% (inactive).

Turning to `CC1(C)CC(=O)C2=C(C1)NC(Nc1nc3ccccc3o1)=NC2c1cccnc1` (stereo not drawn), the max response was 1.01% (inactive).

Regarding `O=C1CCCC2=C1C(c1ccc(Cl)cc1)N=C(Nc1nc3ccccc3o1)N2` (stereo not drawn), the max response is 0.739% (inactive).

With `Cc1ccc(C2N=C(Nc3nc4ccccc4o3)NC3=C2C(=O)CC(C)(C)C3)cc1` (stereo not drawn), the max response was 2.37% (inactive).

Regarding `O=C1CCCC2=C1C1(CCCC1)N=C(Nc1nc3cc(Cl)ccc3o1)N2`, the max response is 3.11% (inactive).

`O=C1CCCC2=C1C1(CCSCC1)N=C(Nc1nc3ccccc3o1)N2`: the max response is -0.443% (inactive).

`O=C1CCCC2=C1C1(CCS(=O)(=O)C1)N=C(Nc1nc3ccccc3o1)N2` (stereo not drawn): the max response is -0.863% (inactive).

For `O=C1CCCC2=C1C1(CCCC1)N=C(Nc1nc3cc(-c4ccccc4)ccc3o1)N2`, the max response is -2.69% (inactive).

Consider `Cc1nc(Nc2nc3ccccc3o2)nc2c1C(=O)CC(C)(C)C2`, for which the max response is -1.17% (inactive).

For the molecule `O=C1CCCC2=C1C1(CCCOC1)N=C(Nc1nc3ccccc3o1)N2` (stereo not drawn), the max response was 3.35% (inactive).

Turning to `O=C1CCCC2=C1C1(CCCC1)N=C(Nc1nc3cc4ccccc4cc3o1)N2`, the max response is 5.94% (inactive).

For the molecule `O=C1CCCC2=C1C1(CCCC1)N=C(Nc1nc3ccccc3n1Cc1ccccc1)N2`, the max response was 4.95% (inactive).

For the molecule `O=C1CCCC2=C1C(c1ccccc1Cl)N=C(Nc1nc3ccccc3o1)N2` (stereo not drawn), the max response was -2.1% (inactive).

Regarding `O=C1CCCC2=C1C1(CCCCC1)N=C(Nc1nc3ccccc3o1)N2`, the max response is -0.522% (inactive).

`CC1(C)CC(=O)C2=C(C1)NC(Nc1nc3ccccc3o1)=NC2c1ccccc1Cl` (stereo not drawn): the max response was 1.88% (inactive).

As for `Cc1ccc2nc(NC3=NC4(CCCC4)C4=C(CCCC4=O)N3)oc2c1`, the max response was 7.12% (inactive).

As to `CC1(C)CC(=O)C2=C(C1)NC(Nc1nc3ccccc3o1)=NC2c1cccc(F)c1` (stereo not drawn), the max response was 2.59% (inactive).

In the case of `CC1(C)N=C(Nc2nc3ccccc3o2)NC2=C1C(=O)CCC2`, the max response is 3.59% (inactive).

Turning to `O=C1CCCC2=C1C1(CCOCC1)N=C(Nc1nc3ccccc3o1)N2`, the max response is 4.63% (inactive).

On to `CC1(C)CC(=O)C2=C(C1)NC(Nc1nc3ccccc3o1)=NC2c1cccc(O)c1` (stereo not drawn), for which the max response is 1.58% (inactive).

As to `O=C1CCCC2=C1[C@@]1(CCC(c3ccccc3)C1)N=C(Nc1nc3ccccc3o1)N2` (stereo partly drawn), the max response is 3.98% (inactive).

Consider `O=C1CCCC2=C1C1(CCC1)N=C(Nc1nc3ccccc3o1)N2`, for which the max response is 4.72% (inactive).

Regarding `CC1(C)CC(=O)C2=C(C1)NC(Nc1nc3ccccc3o1)=NC21CCCC1`, the max response is -5.27% (inactive).

As to `COc1ccccc1C1N=C(Nc2nc3ccccc3o2)NC2=C1C(=O)CC(C)(C)C2` (stereo not drawn), the max response was 1.66% (inactive).

With `O=C1CCCC2=C1C1(CCCC1)N=C(Nc1nc3cc(Br)ccc3o1)N2`, the max response was 5.8% (inactive).

Regarding `O=C1CC(c2ccccc2)CC2=C1C1(CCCC1)N=C(Nc1nc3ccccc3o1)N2` (stereo not drawn), the max response was 3.59% (inactive).

Take `Cn1c(NC2=NC3(CCCC3)C3=C(CCCC3=O)N2)nc2ccccc21`: the max response is 5.48% (inactive).

`COc1cccc(C2N=C(Nc3nc4ccccc4o3)NC3=C2C(=O)CC(C)(C)C3)c1` (stereo not drawn): the max response was 0.986% (inactive).

Turning to `O=C1CCC2=C1C1(CCCC1)N=C(Nc1nc3ccccc3o1)N2`, the max response was 2.86% (inactive).

Regarding `CC1(C)CC(=O)C2=C(C1)NC(Nc1nc3ccccc3o1)=NC2c1cccc(Cl)c1` (stereo not drawn), the max response was 2.44% (inactive).

Take `O=C1CCCC2=C1C1(CCCC1)N=C(Nc1nc3ccccc3o1)N2`: the max response was 4.68% (inactive) and -2.85% (inactive).

In the case of `O=C1CCCC2=C1C1(CCSC1)N=C(Nc1nc3ccccc3o1)N2` (stereo not drawn), the max response was -0.317% (inactive).

For `CC1(C)CC(=O)C2=C(C1)NC(Nc1nc3ccccc3o1)=NC2c1ccccc1` (stereo not drawn), the max response is 1.82% (inactive).

With `Cc1ccc2oc(NC3=NC4(CCCC4)C4=C(CCCC4=O)N3)nc2c1`, the max response was 5.2% (inactive).

For `O=C1CCC2=C1C(c1ccccc1Cl)N=C(Nc1nc3ccccc3o1)N2` (stereo not drawn), the max response was -0.401% (inactive).

On to `CC1CCC2(C1)N=C(Nc1nc3ccccc3o1)NC1=C2C(=O)CCC1` (stereo not drawn), for which the max response is 2.87% (inactive).
